Screening data: PubChem, The Scripps Research Institute Molecular Screening Center
MBD2 inh: MBD2-methylated oligo binding inhibition; TR-FRET, MBD2 binding to methylated oligonucleotide; AID 686964; hit rate 0.31% among 370,000; inhibition, % at 4.4 µM; in the data active = inhibition above about 13%
ABHD5-PLIN5 inh: inhibitors of human ABHD5-perilipin-5 interaction | Split G. princeps luciferase complementation, luminescence, 4 h | inhibition, % at 4 µM | hit rate 0.78% among 360,000 | AID 602281;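 active = inhibition above the mean inhibition across every tested compound plus 3 SD, cut at about 22% in these data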
Target sequence (Q00G26 whole entry, looked up): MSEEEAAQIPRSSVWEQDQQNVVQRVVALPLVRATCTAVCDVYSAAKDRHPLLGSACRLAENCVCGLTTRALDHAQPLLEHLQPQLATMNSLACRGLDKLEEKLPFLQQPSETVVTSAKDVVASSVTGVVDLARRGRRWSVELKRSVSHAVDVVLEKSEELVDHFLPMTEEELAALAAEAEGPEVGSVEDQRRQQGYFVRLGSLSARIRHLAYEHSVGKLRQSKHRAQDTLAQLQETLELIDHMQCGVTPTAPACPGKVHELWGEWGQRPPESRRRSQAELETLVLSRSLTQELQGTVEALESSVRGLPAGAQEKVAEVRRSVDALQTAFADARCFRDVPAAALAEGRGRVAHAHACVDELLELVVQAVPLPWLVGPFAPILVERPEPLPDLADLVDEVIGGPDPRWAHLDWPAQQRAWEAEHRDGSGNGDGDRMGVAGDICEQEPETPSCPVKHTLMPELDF
Target sequence (Q8WTS1 whole entry, looked up): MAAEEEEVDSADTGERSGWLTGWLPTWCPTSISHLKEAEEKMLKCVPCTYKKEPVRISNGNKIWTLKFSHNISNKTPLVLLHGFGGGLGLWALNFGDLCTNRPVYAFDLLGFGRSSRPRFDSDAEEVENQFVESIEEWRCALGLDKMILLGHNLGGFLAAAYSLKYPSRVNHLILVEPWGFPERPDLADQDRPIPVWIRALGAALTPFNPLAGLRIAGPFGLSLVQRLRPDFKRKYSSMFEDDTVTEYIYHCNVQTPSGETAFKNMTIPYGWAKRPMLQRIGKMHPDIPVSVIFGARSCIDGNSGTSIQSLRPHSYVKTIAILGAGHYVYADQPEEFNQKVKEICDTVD
PRMT1 FP inh: PRMT1 (human) inhibition, primary screen; AID 652257; recombinant PRMT1, activity-based probe fluorescence polarization; inhibition, % at 2.79 µM; Q99873; hit rate 1.3% among 370,000;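 active = inhibition above about 21% made by adding two undisclosed values, limit read from the data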
UHRF1 binding: human UHRF1 methylated DNA binding inhibitors | UHRF1 binding to methylated oligo, TR-FRET | hit rate 0.75% among 370,000 | Q96T88 | inhibition, % at 4.4 µM; in the data active = inhibition above about 21%;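 note: UHRF1 SRA domain binding a hemimethylated CpG hairpin DNA probe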
LEDGF integ inh: blocks HIV-1 LEDGF/p75-dependent DNA integration | AID 743269 | inhibition, % at 3.7 µM | TR-FRET IN-LEDGF/p75 DNA integration, Eu/Cy5 | hit rate 0.64% among 370,000;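 active = inhibition above the screen-wide mean plus 3 SD, cut at about 13% in these data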;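 note: signal is the Cy5 over europium emission ratio at 671 and 618 nm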
rCAG binder: r(CAG) repeat RNA binding; inhibition, % at 3 µM; TO-PRO-1 dye displacement fluorescence; hit rate 1.3% among 370,000; AID 651821;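 active = inhibition above the plate cutoff, the mean of all test compounds on that plate plus 3 SD, cut at about 35% in these data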;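 note: higher means more dye released from RNA so lower well fluorescence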
A number is an active result; 0 = inactive; - = not tested or not shown. An excerpt weighted towards active compounds, which were near 4.1% of everything screened.

SMILES	MBD2 inh	ABHD5-PLIN5 inh	PRMT1 FP inh	UHRF1 binding	LEDGF integ inh	rCAG binder
N#C/C(=C/c1ccc(O)c(O)c1)C(=O)NCc1ccc(Cl)cc1	0	0	0	0	0	0
Cc1cccc2c1NC1(CCCC1)CC2C (configuration not stated)	0	0	0	22	0	0
CCCn1c(N)c(N(CCOC)C(=O)c2cc(Cl)nc3ccccc23)c(=O)[nH]c1=O	0	0	0	0	0	0
C#CCOCCOCCOCCNc1nc(N2CCN(C(=O)CCCCCCCCCCNC(=O)Cn3cc(C[C@@H](C)O)nn3)CC2)nc(N2CCN(C(=O)CCCCCCCCCCNC(=O)[C@H](CCCCN)n3cc(C[C@@H](C)CC)nn3)CC2)n1	-	42.8	-	-	-	-
CC(C)(C)OC(=O)C[C@@H]1C/C=C\C[C@@H](CC(=O)NCCO)C(=O)NCCOC1=O	0	0	0	0	17.8	0
COc1ccc2c(c(-c3ccccc3)cn2C)c1-c1ccccc1	0	-	0	0	0	0
CC1CCN(S(=O)(=O)c2ccc3c(c2)c(=O)c(C(=O)N2CCCCC2)cn3C)CC1	0	0	0	73	0	0
COc1ccc(-c2nc(=S)c3c(n2Cc2cccnc2)CC(C)(C)OC3)cc1	0	0	0	24	0	0
C[C@H]1COc2cc(N3CCOCC3)ccc2S(=O)(=O)N1	0	-	0	0	0	0
CCCc1nc2ccc(C(=O)OC)cn2c1Cc1ccccc1	0	0	0	25	0	0
COC(=O)[C@]12C[C@H](CC(=O)N3CCCC3)C(=O)N(CCc3ccc(OC)c(OC)c3)C1=C[C@H](COCc1ccccc1)O[C@@H]2C	0	-	0	0	0	0
O=C(CSC1CS(=O)(=O)c2cc([N+](=O)[O-])ccc21)NNC(=O)c1ccc(Cl)cc1 (configuration not stated)	0	0	23	0	0	0
CC(=O)Nc1ccc(S(=O)(=O)NCC(=O)N2CCN(S(=O)(=O)c3cccs3)CC2)cc1	0	0	24.4	0	0	0
Cc1oc(-c2ccccc2F)nc1CSCC(=O)NC1CCCC1	0	0	24	0	0	0
CC[C@H](NC(=O)[C@@H](Cc1ccccc1)NC(=O)[C@H]1O[C@@H](n2cnc3c(=O)[nH]c(N)nc32)[C@H](O)[C@@H]1O)c1ccccc1	0	-	0	0	0	0
Cc1ccc(SCC(=O)N2CCC(C(N)=O)CC2)cc1	0	0	0	0	0	0
CCC(/C=C1\Sc2ccc(OC)cc2N1CC)=C\c1sc2ccc(OC)cc2[n+]1CCCS(=O)(=O)[O-]	0	0	61	0	0	0
O=c1cc(O)c2sc(Nc3ccc(Cl)c(F)c3)nc2[nH]1	0	0	0	0	0	0
CCS(=O)(=O)NC(=O)C1(C)CCN1C(=O)C1(c2ccc(Cl)cc2)CC1 (configuration not stated)	0	0	0	0	0	0
CN(C)c1cccc(-c2ccnc(N3CCC(C(N)=O)CC3)n2)c1	0	-	0	0	0	-
C=C(C)C(=O)Nc1cccc(C2=NOC3(C2)C[C@H](C(N)=O)N(C(=O)c2ccccc2)C3)c1 (some centres not stated)	0	0	0	25.9	0	0
COC(=O)CSc1nnc(-c2ccc(NS(=O)(=O)c3ccc(C(C)(C)C)cc3)cc2)o1	0	-	0	0	0	0
CCCCCCCCN1C(=O)N2Cc3ccccc3C2CS1(=O)=O (configuration not stated)	0	-	0	0	0	0
CSc1ccccc1NC(=O)CN(C)C(=O)CCc1c[nH]c2ccccc12	0	0	0	21	0	0
COC(=O)c1ccc(N2NC(=O)/C(=C/c3ccc(OC)c(OC)c3)C2=O)cc1	0	0	0	0	0	0
SMILES	MBD2 inh	ABHD5-PLIN5 inh	PRMT1 FP inh	UHRF1 binding	LEDGF integ inh	rCAG binder
O=C(N/N=C/c1ccco1)c1cccc(N2CCCC2=O)c1	0	0	0	0	0	0
Cc1nc(-c2ccccc2)sc1-c1ccn[nH]1	0	0	0	0	0	0
CC(O)(c1ccc(F)c(F)c1)c1nc(-c2ccoc2)cs1 (configuration not stated)	0	22.2	0	0	0	0
O=C(Nc1ccccc1F)c1ccn[nH]1	0	0	0	75	0	0
COc1ccc(CNS(=O)(=O)c2cc3c(cc2Br)CC(C)N3C(C)=O)cc1 (configuration not stated)	0	-	0	0	0	0
N#CCC(=O)Nc1ccc(C(=O)Nc2cccc(S(=O)(=O)N3CCCC3)c2)cc1	0	0	0	69	0	0
Cc1noc(C)c1NC(=O)N(C)C[C@H]1OCc2cn(nn2)CCCC(=O)N([C@H](C)CO)C[C@@H]1C	0	-	0	0	0	0
COc1ccc(OC)c(NC(=O)CCCc2ccccc2)c1	0	0	22.0	0	0	0
O=C(CN1C(=O)S/C(=C\c2ccccc2Cl)C1=O)NCCCn1ccnc1	0	0	23.9	0	0	0
O=C(COc1ccccc1F)NCc1nc2ccccc2[nH]1	0	0	0	22.5	0	0
O=C1CSC(=S)N1N=Cc1ccc(Cl)s1	0	0	24.9	0	0	0
Cc1ccccc1Cn1cc(COC(=O)NCC(C)C)nn1	0	-	0	0	0	0
CC(C)(C)c1ccc(-c2nnc(SCC(=O)c3ccc4ccccc4c3)n2-c2ccc(Cl)cc2)cc1	0	-	0	0	0	0
COc1ccc(S(=O)(=O)Nc2ccc(O)c3ccccc23)cc1	0	0	22.9	0	27.1	0
CNC(=O)CSc1nnc(-c2ccccc2)n1C	0	0	0	31	0	0
Nc1c(/C=C2/C=CC(=O)C(O)=C2)c(=O)nc2sc(CC(=O)N3CCCCC3)nn12	0	0	0	26.2	15.8	0
COC(=O)c1c(C)[nH]c(C(=O)COC(=O)Cn2cc(C(F)(F)F)ccc2=O)c1C	0	0	0	82.2	0	0
CN1CCN(C(c2ccc(F)cc2)c2ccc3cccnc3c2O)CC1 (configuration not stated)	-	0	-	-	-	-
C=CCN(CC#Cc1ccccc1)Cc1ccc2c(c1)OCO2	0	-	0	0	0	0
CN1CCN(C(=O)OC2CC3CC2[C@H]2CCCCN2C3=O)CC1 (some centres not stated)	0	0	0	21.1	0	0
CC(C)(C)OC(=O)C[C@H]1C/C=C\C[C@H](CC(=O)NCCO)C(=O)NCCOC1=O	0	0	0	0	0	0
Cc1ccc2c(c1)-c1c(cnn1CC(=O)NCCc1ccccc1F)CO2	0	-	0	0	0	0
CCCCNc1ccc2c(c1)OC[C@H](Cc1ccccc1)NS2(=O)=O	0	-	0	0	0	0
Cc1cc(C)cc(NC(=O)Cn2c(-c3ccccc3Cl)nc3ccccc32)c1	0	0	0	21.7	0	0
COc1ccccc1C(=O)NCC(=O)N/N=C/c1ccc([N+](=O)[O-])cc1	0	0	0	24.7	0	0
CCOc1ccc(-n2c(SCC(=O)c3ccc4ccccc4c3)nnc2-c2ccc(OC)cc2)cc1	0	-	0	0	0	0
O=C1c2c(O)cc(O)cc2O[C@H](c2ccc(O)cc2)[C@H]1O	0	0	0	0	0	0
C=CCNC(=O)C1CCN(c2cncnc2)CC1	0	-	0	0	0	0
